# M1 antag: antagonists of rat M1 muscarinic receptor; P08482; CHO-M1 cells, Fluo-4 calcium, ACh EC80 antagonist mode; active compounds read low; B-score at 10 µM; hit rate 3.4% among 64,000; AID 628;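 active means calcium fluorescence response, raw or row-and-column corrected B-score, differing from the plate sample mean either way at a set confidence level, mostly lower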
# Target sequence (P08482 whole entry, looked up): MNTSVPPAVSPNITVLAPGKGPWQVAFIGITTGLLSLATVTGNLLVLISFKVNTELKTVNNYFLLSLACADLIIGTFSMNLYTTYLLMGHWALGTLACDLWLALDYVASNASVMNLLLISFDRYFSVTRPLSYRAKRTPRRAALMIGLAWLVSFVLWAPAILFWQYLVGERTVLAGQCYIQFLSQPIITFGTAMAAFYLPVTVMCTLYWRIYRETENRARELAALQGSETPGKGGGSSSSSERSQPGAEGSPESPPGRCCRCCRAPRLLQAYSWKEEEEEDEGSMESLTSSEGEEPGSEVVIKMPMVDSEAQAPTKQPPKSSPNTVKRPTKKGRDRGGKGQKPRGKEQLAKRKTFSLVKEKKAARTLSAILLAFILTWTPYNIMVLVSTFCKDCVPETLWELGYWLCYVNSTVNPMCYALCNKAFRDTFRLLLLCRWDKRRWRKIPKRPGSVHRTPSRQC
# M1 agonist: activates the M1 muscarinic receptor. CHO-M1 cells, Fluo-4 calcium fluorescence, agonist mode; active compounds read high. AID 626. B-score at 10 µM. hit rate 3% among 64,000;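 active means fluorescence rise, raw or as B-score row- and column-corrected plate score, outside the 99.7% band of its plate's samples, either direction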
# FXIIa mix inh: blocks human factor XIIa in pooled compound mixtures; inhibition, % at 5 µM; purified FXIIa, fluorogenic substrate; AID 684; P00748; hit rate 0.2% among 62,000;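 further: 0% = enzyme without compound and 100% = no enzyme blank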
# D1 mod: D1 dopamine receptor (human) allosteric modulation. B-score at 10 µM. P21728. hit rate 5.9% among 58,000. HEK293 D1, CRE-luciferase, dopamine EC30 potentiation; actives deviate in either direction;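 active means luminescence count or its row- and column-corrected plate score outside the 99.7% band of the plate's sample wells, on either side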
# FXIa inh mix: inhibitors of human coagulation factor XIa, pooled mixtures; hit rate 0.19% among 62,000; P03951; inhibition, % at 5 µM; AID 680; purified FXIa, fluorogenic substrate;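 further: each value is inhibition by a whole ten-compound pool holding the compound; 0% = enzyme with no mixture and 100% = wells lacking enzyme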
# hDAT+cocaine: human DAT dopamine uptake with cocaine, either direction | Q01959 | LLC-PK1 hDAT cells, [14C]-dopamine uptake with cocaine IC80; actives deviate in either direction | B-score at 10 µM | hit rate 1.3% among 110,000;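 active means Z score or B-score, a plate-position-corrected score, falls beyond the plate's 99.7% confidence bounds, in either direction; inactive means both scores lie inside the 99.7% bounds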;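 further: scored against the spread of the other compound wells on the same plate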
# M1 antag confirm: confirmation of rat M1 muscarinic receptor antagonists; shares compounds with M1 antag; CHO-M1 cells, Fluo-4 calcium, ACh EC80 antagonism; active compounds read low; calcium response (max-min fluorescence) at 10 µM; hit rate 43% among 1,700; AID 677;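 active means calcium response below the same-plate mean of wells given acetylcholine alone at its 80%-effect dose, minus 3 SD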;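 further: raw fluorescence intensity difference in arbitrary instrument units and not normalized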
# mGluR4 antag: mGluR4 (human) activity, M1 antagonist secondary assay; shares compounds with M1 antag; hit rate 0.9% among 1,700; fluorescence response (max-min) at 10 µM; CHO-mGluR4 calcium flux, Fluo-4 fluorescence, glutamate EC80; active compounds read low;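 active means fluorescence response below the plate's average for near-maximal glutamate wells, less 3 SD of those wells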;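 further: raw unnormalized fluorescence span taken in the window right after glutamate addition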
# Numbers without * were called inactive; nt = no result given. An excerpt weighted towards active compounds, which were near 7.4% of everything screened. Unless noted, no stated cut-off is given here; in the data, active means inhibition above about 20% (passing the limit was not always enough); inactive means the rest.
SMILES,M1 antag,M1 agonist,FXIIa mix inh,D1 mod,FXIa inh mix,hDAT+cocaine,M1 antag confirm,mGluR4 antag
COCc1cc(C)nc(SCC(=O)N2CCC(C)CC2)c1C#N,0.23,-0.13,10,0.9,4,-0.033,nt,nt
CCc1nc(SCc2ccc(C(=O)OC)o2)c2c(=O)n(C)c(=O)n(C)c2n1,-6.7*,-1,1,3.8,5,-0.35,280*,226
Cc1ccc(S(=O)(=O)N2CCOCC2)cc1C(=O)Nc1nc(-c2cccnc2)cs1,0.88,0.21,4,-0.1,0,0.39,nt,nt
COc1ccc(N=C2SC(CC(=O)Nc3ccc(OC)cc3OC)C(=O)N2C)cc1 (configuration not stated),0.93,-0.0082,3,-0.15,1,1.1,nt,nt
COc1ccc(C(C)=O)c2c1OCCO2,-2.2*,0.13,7,0.94,4,0.31,633,236
COc1cc(C(=S)N2CCCC2)cc(Cl)c1O,-2*,-0.011,-17,nt,3,nt,685,246
CC(C)N(C(=O)CSc1nc2ccccc2n1Cc1ccccc1F)C(C)C,nt,nt,nt,nt,nt,0.4,nt,nt
O=C(O)CSc1nnc(-c2ccc3c(c2)OCO3)o1,nt,nt,nt,nt,nt,0.28,nt,nt
C(=N\n1cnnc1)/c1ccc(-c2ccccc2)cc1,-7.4*,0.45,5,1.7,4,-1.4,556,272
COc1cc(-c2noc(-c3cccs3)n2)cc(OC)c1OC,0.04,-0.27,5,0.32,-22,0.79,nt,nt
CCN(CC)C(=O)c1cccc(-c2ccc(OC)cc2)c1,-2.2*,-0.6,-2,0.073,6,0.34,622,247
O=C(COc1ccc(Cl)cc1)NCc1nnc(SCC(=O)NCCc2ccccc2)o1,0.48,-0.67,-12,-0.11,11,-0.02,nt,nt
COC(=O)c1ccc(Oc2nc(N3CCCCC3)nc(N3CCOCC3)n2)cc1,-2.3*,-0.92,3,0.2,-13,-0.17,457,186
CC(C)Sc1nc(SCC(=O)NCc2ccco2)c2c3c(sc2n1)COC(C)(C)C3,-1.9*,0,7,nt,5,1.4,681,214
O=C(NCCN1CCOCC1)c1ccc2c(c1)N(Cc1ccccc1)C(=O)CS2,-3*,-0.33,0,-0.88,-10,1.3,344*,230
O=S(=O)(NCC1CCN(S(=O)(=O)c2ccccc2)CC1)c1ccccc1,0.34,-0.024,4,-0.28,7,-0.099,nt,nt
CCN(CC)c1ccc(/C=N/n2c(=S)[nH]nc(C)c2=O)cc1,-0.028,-0.087,4,-1.1,10,-1.1,nt,nt
O=C(CN1CCC(n2nnc3cc(F)ccc32)CC1)NC1CCCCC1,-3.7*,-0.64,-39,-0.55,3,0.59,604,243
COc1cc(C(=O)OC(C)CN2CCOCC2)cc(OC)c1OC (configuration not stated),0.44,0.0036,2,0.99,-2,1.1,nt,nt
CCn1c(=O)cc(SCC(=O)N2CCN(Cc3ccc4c(c3)OCO4)CC2)c2ccccc21,-5.7*,0.33,1,-0.77,3,2.1,432*,236
COc1ccccc1CNC(=O)CN(c1ccc(C)cc1)S(=O)(=O)c1c(C)n[nH]c1C,0.78,0.81,7,0.12,6,0.066,nt,nt
Cc1cc(C(=O)OCC(=O)Nc2cc(C)on2)c2ccccc2n1,-6.1*,-0.61,15,0.75,8,-0.68,656,228
Cc1ccc(S(=O)(=O)NC(CC(=O)NCc2ccco2)c2ccco2)cc1 (configuration not stated),-4.7*,-1,0,-0.55,3,0.25,684,197
COc1ccccc1CNC(=O)CSc1nc2nc(C)cc(C)n2n1,1.6,-0.38,11,-1.5,4,-0.5,nt,nt
CCOC(=O)N1CCN(c2c(NCc3ccc(Cl)cc3)c(=O)c2=O)CC1,nt,nt,nt,nt,nt,-0.043,nt,nt
SMILES,M1 antag,M1 agonist,FXIIa mix inh,D1 mod,FXIa inh mix,hDAT+cocaine,M1 antag confirm,mGluR4 antag
CCc1c(O)nc(SCC(=O)Nc2ccccc2OC)[nH]c1=O,-1*,0.62,8,-0.78,-7,0.22,529,166
Cc1ccc(-c2csc(/C(C#N)=C(\O)CN3CCN(C(=O)c4ccco4)CC3)n2)cc1,1.2,0.71,1,nt,2,0.62,nt,nt
COc1ccc(C(=O)NC2CCN(C(=S)Nc3cccc(C)c3)CC2)cc1,nt,nt,nt,nt,nt,-0.77,nt,nt
O=C(c1cnn2c(C(F)(F)F)cc(-c3ccco3)nc12)N1CCc2ccccc2C1,0.097,0.2,2,0.36,3,-0.66,nt,nt
Cc1oc(-c2ccccc2F)nc1CN1CCC(C(=O)NCc2ccco2)CC1,-3.7*,0.47,1,-0.3,0,0.77,566,219
O=c1c(CN2CCN(Cc3ccccc3)CC2)coc2ccc(Cl)cc12,-4.2*,-0.83,10,-0.67,-4,1.1,365*,194
Cc1cc(C)n2c(SCC(=O)N3CCN(S(=O)(=O)c4ccc(Cl)cc4)CC3)nnc2n1,0.031,-0.24,5,-1.6,6,0.56,nt,nt
CCOC(=O)/C(C(N)=NC)=C(\O)c1ccccc1,0.59,-0.073,5,1.3,5,-0.021,nt,nt
CC1CN(C(=O)CN2C(=O)NC3(CCCCCC3)C2=O)CC(C)O1 (configuration not stated),nt,nt,nt,nt,nt,-0.022,nt,nt
O=C(Nc1ccc(F)cc1)N1CCN(C/C=C/c2ccccc2)CC1,-1.6,-0.66,-13,-0.55,2,1.6,nt,nt
CC1(C)CC(=O)CC(C)(C)N1OC(=O)c1ccco1,nt,nt,nt,nt,nt,-1.4,nt,nt
COc1cccc(C(NC(=O)c2ccccc2F)NC(=O)c2ccccc2F)c1,nt,nt,nt,nt,nt,-0.55,nt,nt
CCOc1ccccc1C1C(C#N)=C(SCC(=O)OC)NC(=O)C1C(=O)OC (configuration not stated),-2.8*,0.11,7,0.28,5,1,559,201
CCn1c2ccccc2c2nc3cc(OC)c(OC)cc3nc21,-5.7*,1.5,7,-0.011,3,0.69,462,154*
Cc1cc(C(=O)OCC(=O)N(C)C2CCS(=O)(=O)C2)c(C)n1-c1ccccc1 (configuration not stated),-2.7*,0.12,9,-0.62,9,1.4,544,227
COc1ccc(-c2noc(Cc3ccccc3OC)n2)cc1,-0.39,-0.012,4,1.3,1,-0.1,nt,nt
COc1ccc(C2NC(=O)NC(O)(C(F)(F)F)C2C(=O)c2ccc(C)cc2)cc1 (configuration not stated),-6.3*,-0.11,-1,-0.14,0,0.54,93*,241
C=CCN(C1CCCCC1)S(=O)(=O)c1ccc2c(c1)oc(=O)n2C,-4.9*,0.83,9,0.75,0,1.2,567,289
CC(C)(C)c1cnnn1-c1ccc(NC(=O)c2ccc(Br)o2)cc1,-2.3*,-0.014,-32,nt,4,1.2,560*,236

# Screens: PubChem BioAssay, several laboratories
